Reference: PubChem BioAssay AID488856 (Sanford-Burnham Center for Chemical Genomics, 2010)
The whole screen tested about 1,400 compounds, of which about 50 (4%) were called active.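 The calls were made as follows: active = mean inhibition across replicates above about 26% (limit read from the data); inactive = the rest.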 These entries were drawn from the full list.

The molecules below were run against Caspase-3 (Homo sapiens) (UniProt P42574) (assay: CASP3 blockers, validation, counterassay for UBE2N polyubiquitination inhibitor project, biochemical, one-dose (AID 488856;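 also: plate controls were DMSO with caspase-3 for no effect and DMSO wells lacking enzyme for full effect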)). Settings: Recombinant caspase-3, Caspase-Glo 3/7 luminescence, 60 min; at 20 µM; stronger effect = higher value.
Chain of Caspase-3 (Homo sapiens) (P42574 whole entry, looked up): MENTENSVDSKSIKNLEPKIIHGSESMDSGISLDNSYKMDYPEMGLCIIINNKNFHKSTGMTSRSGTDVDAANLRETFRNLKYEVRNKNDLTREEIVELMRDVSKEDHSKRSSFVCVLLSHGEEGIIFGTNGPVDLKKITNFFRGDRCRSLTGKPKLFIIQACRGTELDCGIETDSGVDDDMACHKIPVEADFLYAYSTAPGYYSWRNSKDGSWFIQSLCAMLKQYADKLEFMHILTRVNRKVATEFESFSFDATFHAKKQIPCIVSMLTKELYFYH
With `CC(C)n1cnc2c(Nc3cccc(Cl)c3)nc(N(CCO)CCCO)nc21` the inhibition was -1.5% (inactive).
In the case of `CCCC[C@@H]1CN=C(N)N1CCc1cc(C(F)(F)F)cc(C(F)(F)F)c1`, the inhibition is reported as 0.9% (inactive).
`CN1CCC(CN)(N2CCN(c3ccccc3)CC2)CC1` was tested, and the inhibition was -2.2% (inactive).
With `C#CCOCCOCCOCCNc1nc(N2CCN(C(=O)CCCCCCCCCCNC(=O)Cn3cc(CCCCCN)nn3)CC2)nc(N2CCN(C(=O)CCCCCCCCCCNC(=O)[C@H](CO)n3cc(CCCSC)nn3)CC2)n1` the inhibition was 3% (inactive).
For `COc1ccc(/C=N\NC(=O)c2sc(N)nc2C)cc1OC`, the inhibition was 23% (inactive).
For `O=c1c2c(nc3n1CCCCC3)sc1c(O)cccc12`, the inhibition was 77.2% (active).
For `COc1ccccc1-c1sc2ccccc2c1-c1ccc(C(C)=O)cc1`, the inhibition was 12.1% (inactive).
With `CCOC(=O)N1CCN(C(=O)Cc2ccc(-n3c(=S)[nH]c4ccccc4c3=O)cc2)CC1` the inhibition was -0.5% (inactive).
In the case of `CN1CCN(CCCNC(=O)c2ccc(/C=C3\Oc4ccccc4N(Cc4ccc(Cl)cc4)C3=O)cc2)CC1`, the inhibition is reported as -0.4% (inactive).
In the case of `CCCCN(C)CCCNC(=O)c1cc(-c2cccs2)nc2ccccc12`, the inhibition is reported as -3.7% (inactive).
With `COc1ccc(-n2nnnc2-c2nc3ccccc3s2)cc1` the inhibition was 85.5% (active).
For `CCOC(=O)C1=C(c2ccccc2)O/C(=C(/C(=O)OC)C(F)(F)F)S1`, the inhibition was 1.4% (inactive).
For `N#Cc1c(-c2ccc(Cl)cc2)c2c([nH]c1=S)CCCC2`, the inhibition was -1.9% (inactive).
For `COc1cccc(Cn2cnc3c([N+](=O)[O-])c(C)c(C)cc32)c1`, the inhibition was -0.7% (inactive).
In the case of `COc1cccc2sc3cc(NCC[C@@H]4CCCN4C)ccc3c(=O)c12`, the inhibition is reported as 63.1% (active).
`NC(=O)NC(CC(=O)NNC(=O)c1ccccn1)c1ccc(Cl)cc1` (stereo not given) was tested, and the inhibition was -0.9% (inactive).
With `COc1cccc(N(C(=O)c2snc(C(N)=O)c2N)C(C(=O)NCC2CCCO2)c2c[nH]c3ccccc23)c1` (stereo not given) the inhibition was -8.9% (inactive).
In the case of `CN(C(=O)CN(CCO)CC(=O)N(C)C(C)(C)Cc1ccccc1)C(C)(C)Cc1ccccc1`, the inhibition is reported as -0.1% (inactive).
In the case of `CCCOc1ccc(Cl)cc1Nc1nc(NCCO)nc(N2CCCC2)n1`, the inhibition is reported as 6.6% (inactive).
With `C#CCOCCOCCOCCNc1nc(N2CCN(C(=O)C(Cc3ccc(O)cc3)n3cc(C(N)CC(C)C)nn3)CC2)nc(N2CCN(C(=O)C(Cc3ccc(O)cc3)n3cc(C(N)C(C)CC)nn3)CC2)n1` (stereo not given) the inhibition was 0.7% (inactive).
For `CN(C)c1ccnc2sc3c(=O)n(Cc4ccccc4)cnc3c12`, the inhibition was -2.2% (inactive).
`CCN(CC)CCC(c1cc(OC)c(OC)c(OC)c1)c1c(OC)cc(OC)c2c(-c3ccccc3)cc(=O)oc12` (stereo not given) was tested, and the inhibition was -2% (inactive).
For `C#CCOCCOCCOCCNc1nc(N2CCN(C(=O)C([C@@H](C)O)n3cc([C@@H](N)CCCCN)nn3)CC2)nc(N2CCN(C(=O)[C@H](CCCCN)n3cc(CN)nn3)CC2)n1` (stereo not given in full), the inhibition was 1.6% (inactive).
For `Cc1cc(C)c(NC(=O)C[N+](C)(C)CC(O)COc2cccc3ccccc23)c(C)c1` (stereo not given), the inhibition was -2.3% (inactive).
In the case of `NC(N)=Nc1nc(-c2ccccc2)c2cc(Cl)ccc2n1`, the inhibition is reported as -2.7% (inactive).
For `Cc1ccc(NC2=C(Cl)C(=O)OC2OC(=O)c2ccccc2C)cc1` (stereo not given), the inhibition was 0.6% (inactive).
With `c1ccc2c(CCN3CCNC[C@H]3Cc3cccc4ccccc34)cccc2c1` the inhibition was 5% (inactive).
For `COC(=O)c1cc(-c2cccs2)nc2ccccc12`, the inhibition was -2.9% (inactive).
`C#CCOCCOCCOCCNc1nc(N2CCN(C(=O)CCCCCCCCCCNC(=O)[C@H](CCCCN)n3cc(C)nn3)CC2)nc(N2CCN(C(=O)CCCCCCCCCCNC(=O)[C@H](CO)n3cc(CCCSC)nn3)CC2)n1` was tested, and the inhibition was -3.2% (inactive).
In the case of `CC1CN(C(=O)CCC(=O)NCCCN2CCC(Cc3ccccc3)CC2)c2cc(Cl)ccc2O1` (stereo not given), the inhibition is reported as 0.6% (inactive).
With `NC[C@H](Cc1ccccc1)NCCc1cc(C(F)(F)F)cc(C(F)(F)F)c1` the inhibition was -2.6% (inactive).
For `Cc1nc(N2CCN(c3ccccn3)CC2)c2c(C)c(C(=O)Nc3ccc(F)cc3)sc2n1`, the inhibition was -2.6% (inactive).
In the case of `CC(=O)NC(=S)NNC(=O)c1ccc(Br)cc1`, the inhibition is reported as 6.4% (inactive).
With `CCOC(=O)c1cccc(NS(=O)(=O)c2c(C(=O)N3CCCCCC3)c(C)n(C)c2C)c1` the inhibition was -2.7% (inactive).
With `COc1ccc(C(CNC(=O)c2ccc(S(=O)(=O)Nc3ccccc3F)cc2)N(C)C)cc1` (stereo not given) the inhibition was 2.2% (inactive).
In the case of `O=C(CCCCCN1C(=O)c2cccc3cccc(c23)C1=O)NCc1ccco1`, the inhibition is reported as -1.7% (inactive).
`CCOCCCNC(=O)c1cn(CC(C)C)c(=O)c2c1c1ccccc1n2C` was tested, and the inhibition was -2.3% (inactive).
For `C[C@@H](CN1CCC[C@H]1CN1C(N)=NC[C@@H]1Cc1ccccc1)N1C[C@@H](Cc2ccccc2)N(CCCC2CCCC2)C1=N`, the inhibition was 1.4% (inactive).
With `Cc1ccc(NC(=O)c2cnc(SCC(=O)NCC3CCCO3)n(C)c2=O)cc1` (stereo not given) the inhibition was 96.8% (active).
`Cc1ccc(C(C(=O)NCC2CCCO2)N(C(=O)c2snc(C(N)=O)c2N)c2ccc(C(C)C)cc2)o1` (stereo not given) was tested, and the inhibition was -0.8% (inactive).
For `C#CCOCCOCCOCCNc1nc(N2CCN(C(=O)[C@H](CCCCN)n3cc([C@@H](N)C(C)CC)nn3)CC2)nc(N2CCN(C(=O)[C@H](Cc3ccc(O)cc3)n3cc([C@@H](N)C(C)CC)nn3)CC2)n1` (stereo not given in full), the inhibition was -3.4% (inactive).
For `O=S(=O)(c1ccc(NC(=S)NN=C(C2CC2)C2CC2)cc1)N1CCOCC1`, the inhibition was 3.2% (inactive).
`O=c1cc(CO)oc(C(Nc2cccc([N+](=O)[O-])c2)c2ccccn2)c1O` (stereo not given) was tested, and the inhibition was 1.9% (inactive).
`Cc1c(CN2CCC(CO)(CCOc3ccccc3)CC2)[nH]c2ccc(Cl)cc12` was tested, and the inhibition was -3.8% (inactive).
For `COc1ccc(C(CNC(=O)c2cccc(NS(=O)(=O)c3ccc(C)c(F)c3)c2)N2CCCC2)cc1` (stereo not given), the inhibition was 0.9% (inactive).
In the case of `Cc1ccc(N(C(=O)c2snc(C(N)=O)c2N)C(C(=O)NCC2CCCO2)c2c[nH]c3ccccc23)cc1` (stereo not given), the inhibition is reported as 0.8% (inactive).
For `NC(N)=N/N=C/c1ccc(OCc2ccc(Cl)cc2Cl)cc1`, the inhibition was -1.8% (inactive).
`Cc1cccc(OCC(O)CN2CCN(CCN3C(=O)c4cccc5cccc(c45)C3=O)CC2)c1C` (stereo not given) was tested, and the inhibition was 2.6% (inactive).
With `CCN1CCN(CCNC(=O)c2ccc(/C=C3/Sc4ccccc4N(Cc4cccc(C)c4)C3=O)cc2)CC1` the inhibition was 2.4% (inactive).
With `CCOC(=O)[C@@H]1[C@H]2COc3cc(OC)ccc3[C@H]2N2C(=O)N(c3ccc(F)cc3)C(=O)[C@]12C` the inhibition was 3.4% (inactive).
For `CCC(C(=O)NC1CCCC1)N(C(=O)c1snc(C(N)=O)c1N)c1ccc2c(c1)OCCO2` (stereo not given), the inhibition was 1.4% (inactive).
`Cc1ccc(-c2noc(CCC(=O)Nc3ccccc3N3CCN(C)CC3)n2)cc1` was tested, and the inhibition was -3.5% (inactive).
`Cc1cccc(-n2cnc(C(=O)NNC(=S)Nc3ccccc3)c2)n1` was tested, and the inhibition was 0% (inactive).
For `C#CCOCCOCCOCCNc1nc(N2CCN(C(=O)CCCCCCCCCCNC(=O)[C@H]([C@@H](C)CC)n3cc(CCCCN=C(N)N)nn3)CC2)nc(N2CCN(C(=O)CCCCCCCCCCNC(=O)[C@H](CO)n3cc(CCCSC)nn3)CC2)n1`, the inhibition was -0.7% (inactive).
`COc1ccc2sc(-c3ccccc3OC)c(-c3ccc(OCCN4CCCC4)cc3)c2c1` was tested, and the inhibition was -2.6% (inactive).
`COc1ccc(-c2nnc3ccc(SCc4ccccc4)nn23)cc1` was tested, and the inhibition was -6.5% (inactive).
For `Cc1ccccc1C(=O)OC1OC(=O)C(Cl)=C1Nc1ccccc1` (stereo not given), the inhibition was -0.3% (inactive).
With `CC1CC(C)(C)n2c(O)c(N=NC(N)=S)c3cccc1c32` (stereo not given) the inhibition was -2.8% (inactive).
`COc1ccc(-c2sc3ccccc3c2-c2ccc(OCCN3CCOCC3)cc2)cc1` was tested, and the inhibition was 0.1% (inactive).
For `S=c1nc2ccccc2c2nc(-c3cccnc3)[nH]n12`, the inhibition was 16% (inactive).
In the case of `CCOc1ccc(N(C(=O)c2snc(C(N)=O)c2N)C(C(=O)NCC2CCCO2)c2c[nH]c3ccccc23)cc1` (stereo not given), the inhibition is reported as -4.2% (inactive).
`OCCNc1nc(Nc2ccc(Cl)c(Cl)c2)nc2ccccc12` was tested, and the inhibition was -0.1% (inactive).
With `CCN1C(=NCc2ccc(OC)cc2)N[C@@H](CCc2ccccc2)[C@H](C(=O)NCc2ccc(OC)cc2)[C@H]1C` the inhibition was -3.2% (inactive).
`CCCCN(CCCC)CCC(O)c1cc2c(Cl)cc(Cl)cc2c2cc(C(F)(F)F)ccc12` (stereo not given) was tested, and the inhibition was 3.4% (inactive).
`CSCCC(NC(=O)c1ccc(Cl)cc1Cl)C(=O)NNC(=O)c1csc(N2CCOCC2)n1` (stereo not given) was tested, and the inhibition was 1.1% (inactive).
In the case of `CCOc1ccc2nc(N(CCCN(C)C)C(=O)c3ccc(C(=O)c4ccccc4)cc3)sc2c1`, the inhibition is reported as 3.4% (inactive).
For `COc1ccc(N(C(=O)c2snc(C(N)=O)c2N)C(C(=O)NC2CCCC2)c2ccco2)cc1OC` (stereo not given), the inhibition was -0.3% (inactive).
`CN(C)CCCN(C(=O)c1ccc(S(=O)(=O)N2CCCCCC2)cc1)c1nc2ccc(Br)cc2s1` was tested, and the inhibition was 0.1% (inactive).
`CC(=O)Nc1ccc(NC(=O)c2sc3nc4c(c(-c5ccc(C)cc5)c3c2N)CCC4)cc1` was tested, and the inhibition was 4.6% (inactive).
`Cc1ccc(C(=O)N/C(=C/c2ccc(-c3cccc([N+](=O)[O-])c3)o2)C(=O)NCCCN(C)C)cc1` was tested, and the inhibition was -0.7% (inactive).
For `CCOC(=O)c1ccc(NC(=O)c2nc[nH]c2C(=O)NCc2ccccc2)cc1`, the inhibition was 1.9% (inactive).
In the case of `CCN(CC)CCNC(=O)c1ccc(NC(=O)c2cc(-c3ccncc3)nc3ccccc23)cc1`, the inhibition is reported as -3.4% (inactive).
For `COc1ccccc1NC(=O)CSc1nnc(-c2ccoc2C)n1CCc1ccccc1`, the inhibition was -0.3% (inactive).
`CC[C@@H](C)[C@@H]1CN([C@@H](C)CN2CCC[C@H]2CN2C(N)=NC[C@H]2C(C)C)C(=N)N1CCc1ccc(Cl)c(Cl)c1` was tested, and the inhibition was 2.5% (inactive).
`O=C(COC(=O)Cn1cnc2ccccc2c1=O)NCc1ccccc1Cl` was tested, and the inhibition was -0.6% (inactive).
With `C=C1c2c(Cl)ccc(O)c2C(O)=C2C(=O)[C@]3(O)C(O)=C(C(N)=O)C(=O)[C@@H](N(C)C)[C@@H]3[C@@H](O)C12` (stereo not given in full) the inhibition was 1.1% (inactive).
In the case of `CCN(CC(=O)NCc1cccs1)C(=O)c1cccc(S(=O)(=O)Nc2ccccc2OC)c1`, the inhibition is reported as -1.4% (inactive).
In the case of `COc1ccnc2c1c(=O)n(Cc1cccc(F)c1)c(=O)n2C`, the inhibition is reported as -0.3% (inactive).
`Cc1cccc(-c2nc3ccc(C(=O)NCCN4CCN(C)CC4)cc3nc2-c2cccc(C)c2)c1` was tested, and the inhibition was -4% (inactive).
In the case of `Cc1ncc(CO)c(/C=N/NC(=O)c2cccc(S(=O)(=O)N3CCCC3)c2)c1O`, the inhibition is reported as -0.5% (inactive).
For `CN(C)CC(O)COc1ccc(C(C)(C)c2ccc(OCC(O)CN(C)C)cc2)cc1` (stereo not given), the inhibition was 3.6% (inactive).
For `CCCCCCCCCCOC(=O)Cn1c(COc2cccc(OC)c2)[n+](C)c2ccccc21`, the inhibition was 3.3% (inactive).
For `C#CCOCCOCCOCCNc1nc(N2CCN(C(=O)C([C@@H](C)CC)n3cc(C(N)COC(=O)C(F)(F)F)nn3)CC2)nc(N2CCN(C(=O)[C@H](CCCCN)n3cc(C(N)CC(C)C)nn3)CC2)n1` (stereo not given in full), the inhibition was -1% (inactive).
With `O=C(CCCCCn1c(=O)[nH]c2ccccc2c1=O)NCCc1c[nH]c2ccccc12` the inhibition was -2% (inactive).
For `COc1ccc2sc(-c3ccc(S(C)(=O)=O)cc3)c(C#Cc3cncn3C)c2c1`, the inhibition was 0.2% (inactive).
`Cn1c(C(=O)NCCCN2CCN(c3cccc(Cl)c3)CC2)cc2c(=O)n(C)c3ccccc3c21` was tested, and the inhibition was 1.8% (inactive).
With `CN(C)CCCN(C(=O)c1ccc(S(=O)(=O)N2CCCCCC2)cc1)c1nc2cc3c(cc2s1)OCCO3` the inhibition was 1.4% (inactive).
For `c1ccc(C[C@H]2CNCCN2CCC23CC4CC(CC(C4)C2)C3)cc1`, the inhibition was -0.9% (inactive).
For `O=c1cc(CO)oc(C(Nc2cccc(C(F)(F)F)c2)c2ccccn2)c1O` (stereo not given), the inhibition was -1.4% (inactive).
For `CC1(C)Cc2ccccc2-c2[nH]c(=S)[nH]c(=O)c21`, the inhibition was 2.3% (inactive).
